What was measured:
Assay in all cases: log2 ratio of Biotin-Ahx-Ub-VS probe labelling (compound/DMSO); higher = less target engagement, active = hit call of the paper (q ≤ 0.05, log2 ratio ≤ -1)
Conditions in all cases: treatment time: 3 h
[1] = compound: CCC1N(CCc2sccc12)C(=O)CCl
Method in brief: (§1)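 For activity-based profiling, 495 µg portions of HEK293T lysate in Tris/CHAPS/IGEPAL buffer with protease inhibitors were treated in triplicate with compound at 50 or 200 µM or with DMSO for 3 h. A 1 h incubation with Biotin-Ahx-Ub-VS (0.5 µM final) followed, then NeutrAvidin enrichment, LysC and trypsin digestion and diaPASEF LC-MS/MS. The compound/DMSO base-two log ratios were averaged from median-normalised label-free quantities using an unpaired t-test. Proteins needed at least 2 unique peptides to be included.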

[2] = compound: CN1c2ccccc2C(CS1(=O)=O)NC(=O)CCl
Method in brief: as §1

[3] = compound: Cl.ClCC(=O)N1CCc2ncncc2C1
Method in brief: as §1

[4] = compound: Cl.Cn1ncc2C(CCCc12)NC(=O)CCl
Method in brief: as §1

[5] = compound: ClCC(=O)NC1CCOc2ccccc12
Method in brief: as §1

[6] = compound: ClCC(=O)NC1CCCc2ccccc12
Method in brief: (§2)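 HEK293T lysate (495 µg per sample, in Tris/CHAPS/IGEPAL buffer with protease inhibitors) was treated in triplicate with compound over a concentration series or DMSO for 3 h, then with Biotin-Ahx-Ub-VS (0.5 µM final) for 1 h. Labelled DUBs were NeutrAvidin-enriched, digested with LysC and trypsin, and run by diaPASEF LC-MS/MS. Spectronaut label-free protein quantities were global-median-normalised. Values are average log2 ratios compound/DMSO from an unpaired t-test, using proteins with ≥2 unique peptides.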

[7] = compound: ClCC(=O)N[C@@H]1CCCc2ccccc12
Method in brief: as §2

[8] = compound: ClCC(=O)N[C@H]1CCCc2ccccc12
Method in brief: as §2

[9] = compound: CCC1N(CCc2cc(OC)c(Cl)cc12)C(=O)CCl
Method in brief: as §1

[10] = compound: CCCC1N(CCc2cc(OC)c(OC)cc12)C(=O)CCl
Method in brief: as §1

[11] = compound: CN(Cc1cccc(Br)c1)C(=O)CCl
Method in brief: as §1

[12] = compound: CN(Cc1cccc(OCc2ccccc2C)c1)C(=O)CCl
Method in brief: as §1

[13] = compound: CN(Cc1ccccc1)C(=O)CCl
Method in brief: as §1

[14] = compound: COc1ccc(CN(C)C(=O)CCl)cc1
Method in brief: as §1

[15] = compound: COc1cccc(CN(CCCc2ccccc2)C(=O)CCl)c1
Method in brief: as §1

[16] = compound: ClCC(=O)N1CCc2cc(Cl)c(Cl)cc2C1
Method in brief: as §1

[17] = compound: ClCC(=O)N1CCc2nc(ncc2C1)-c1ccccc1
Method in brief: as §1

[18] = compound: ClCC(=O)N1CCc2nocc2C1
Method in brief: as §1

[19] = compound: ClCC(=O)N1CCc2scc(Br)c2C1
Method in brief: as §1

[20] = compound: ClCC(=O)NC(C1CCCC1)c1cccs1
Method in brief: as §1

Measured: log2 ratio of Biotin-Ahx-Ub-VS probe labelling

YOD1 (UniProt Q5VVQ6)
Chain of UniProt Q5VVQ6 (Q5VVQ6 whole entry): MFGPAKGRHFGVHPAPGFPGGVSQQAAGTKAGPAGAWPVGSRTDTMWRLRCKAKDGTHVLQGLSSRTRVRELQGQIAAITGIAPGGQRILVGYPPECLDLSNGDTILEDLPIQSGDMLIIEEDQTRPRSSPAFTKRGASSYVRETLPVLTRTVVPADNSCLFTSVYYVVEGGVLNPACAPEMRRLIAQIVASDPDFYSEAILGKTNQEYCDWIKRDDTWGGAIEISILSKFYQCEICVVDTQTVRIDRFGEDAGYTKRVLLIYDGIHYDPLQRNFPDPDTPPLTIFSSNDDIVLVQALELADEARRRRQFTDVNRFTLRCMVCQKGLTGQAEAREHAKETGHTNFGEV
inactive: [1]; compound concentration: 50uM -0.141 | [1]; compound concentration: 200uM -0.171 | [2]; compound concentration: 50uM -0.237 | [2]; compound concentration: 200uM -0.218 | [3]; compound concentration: 50uM -0.0162 | [3]; compound concentration: 200uM -0.45 | [4]; compound concentration: 50uM 0.0347 | [4]; compound concentration: 200uM -0.0749 | [5]; compound concentration: 50uM -0.0482 | [5]; compound concentration: 200uM 0.0949 | [6]; compound concentration: 0.78uM -0.286 | [6]; compound concentration: 1.56uM -0.115 | [6]; compound concentration: 3.13uM -0.302 | [6]; compound concentration: 6.25uM -0.266 | [6]; compound concentration: 12.5uM -0.478 | [6]; compound concentration: 25uM -0.333 | [6]; compound concentration: 50uM -0.142 | [6]; compound concentration: 100uM -0.14 | [6]; compound concentration: 200uM -0.258 | [7]; compound concentration: 0.78uM -0.469 | [7]; compound concentration: 1.56uM -0.274 | [7]; compound concentration: 3.13uM -0.434 | [7]; compound concentration: 6.25uM -0.346 | [7]; compound concentration: 12.5uM -0.221 | [7]; compound concentration: 25uM -0.268 | [7]; compound concentration: 50uM -0.264 | [7]; compound concentration: 100uM -0.248 | [7]; compound concentration: 200uM -0.262 | [8]; compound concentration: 0.78uM -0.197 | [8]; compound concentration: 1.56uM -0.309 | [8]; compound concentration: 3.13uM -0.298 | [8]; compound concentration: 6.25uM -0.173 | [8]; compound concentration: 12.5uM -0.186 | [8]; compound concentration: 25uM -0.167 | [8]; compound concentration: 50uM -0.0663 | [8]; compound concentration: 100uM -0.169 | [8]; compound concentration: 200uM -0.282 | [9]; compound concentration: 50uM 0.213 | [9]; compound concentration: 200uM -0.308 | [10]; compound concentration: 50uM -0.12 | [10]; compound concentration: 200uM -0.312 | [11]; compound concentration: 50uM -0.152 | [11]; compound concentration: 200uM 0.742 | [12]; compound concentration: 50uM -0.555 | [12]; compound concentration: 200uM -0.132 | [13]; compound concentration: 50uM -0.391 | [13]; compound concentration: 200uM -0.259 | [14]; compound concentration: 50uM -0.465 | [14]; compound concentration: 200uM -0.288 | [15]; compound concentration: 50uM -0.0608 | [15]; compound concentration: 200uM 0.000762 | [16]; compound concentration: 50uM 0.356 | [16]; compound concentration: 200uM -0.373 | [17]; compound concentration: 50uM 0.102 | [17]; compound concentration: 200uM 0.0411 | [18]; compound concentration: 50uM -0.0213 | [18]; compound concentration: 200uM -0.416 | [19]; compound concentration: 50uM 0.039 | [19]; compound concentration: 200uM -0.482 | [20]; compound concentration: 50uM -0.11 | [20]; compound concentration: 200uM 0.00107

MINDY4 (UniProt Q4G0A6)
Chain of UniProt Q4G0A6 (Q4G0A6 whole entry): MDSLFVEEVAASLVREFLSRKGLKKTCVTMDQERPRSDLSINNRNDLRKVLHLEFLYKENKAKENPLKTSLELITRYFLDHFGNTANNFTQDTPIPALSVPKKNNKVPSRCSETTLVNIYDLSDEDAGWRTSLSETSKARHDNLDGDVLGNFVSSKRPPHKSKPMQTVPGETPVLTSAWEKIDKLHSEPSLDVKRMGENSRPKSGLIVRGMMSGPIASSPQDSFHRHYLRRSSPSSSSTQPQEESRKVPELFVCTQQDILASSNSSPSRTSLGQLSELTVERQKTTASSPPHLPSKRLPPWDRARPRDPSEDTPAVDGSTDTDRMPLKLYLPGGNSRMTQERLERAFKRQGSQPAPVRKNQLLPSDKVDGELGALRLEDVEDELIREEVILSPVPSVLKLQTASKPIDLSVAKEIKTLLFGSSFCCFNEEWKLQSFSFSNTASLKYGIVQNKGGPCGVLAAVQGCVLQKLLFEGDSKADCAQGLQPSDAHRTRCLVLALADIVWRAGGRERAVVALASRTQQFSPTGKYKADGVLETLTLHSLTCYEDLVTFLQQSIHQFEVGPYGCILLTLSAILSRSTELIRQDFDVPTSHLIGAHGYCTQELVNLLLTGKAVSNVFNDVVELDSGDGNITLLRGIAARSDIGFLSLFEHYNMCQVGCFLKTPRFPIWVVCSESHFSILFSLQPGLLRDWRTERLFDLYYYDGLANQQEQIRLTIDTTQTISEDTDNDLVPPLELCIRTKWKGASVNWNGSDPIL
active: [2]; compound concentration: 50uM -4.18 | [6]; compound concentration: 0.78uM -2.83 | [6]; compound concentration: 1.56uM -3.43 | [6]; compound concentration: 3.13uM -2.24 | [6]; compound concentration: 6.25uM -2.62 | [6]; compound concentration: 12.5uM -1.89 | [6]; compound concentration: 25uM -2.3 | [6]; compound concentration: 50uM -2.78 | [6]; compound concentration: 100uM -2.85 | [6]; compound concentration: 200uM -2.45 | [7]; compound concentration: 1.56uM -1.89 | [7]; compound concentration: 3.13uM -2.16 | [7]; compound concentration: 6.25uM -1.61 | [7]; compound concentration: 25uM -2.02 | [7]; compound concentration: 50uM -1.96 | [7]; compound concentration: 100uM -1.48 | [7]; compound concentration: 200uM -1.33 | [8]; compound concentration: 0.78uM -2.37 | [8]; compound concentration: 1.56uM -1.3 | [8]; compound concentration: 3.13uM -1.21 | [8]; compound concentration: 6.25uM -3.95 | [8]; compound concentration: 12.5uM -1.25 | [8]; compound concentration: 25uM -1.1 | [8]; compound concentration: 50uM -1.99 | [8]; compound concentration: 100uM -1.91 | [8]; compound concentration: 200uM -2.54 | [11]; compound concentration: 200uM -1.19
inactive: [1]; compound concentration: 50uM -0.62 | [1]; compound concentration: 200uM 0.797 | [2]; compound concentration: 200uM 0.688 | [3]; compound concentration: 50uM 0.73 | [3]; compound concentration: 200uM -0.108 | [4]; compound concentration: 50uM 0.308 | [4]; compound concentration: 200uM 0.136 | [5]; compound concentration: 50uM 0.825 | [5]; compound concentration: 200uM 0.522 | [7]; compound concentration: 0.78uM -0.837 | [7]; compound concentration: 12.5uM -0.893 | [9]; compound concentration: 50uM 0.0614 | [9]; compound concentration: 200uM -0.042 | [10]; compound concentration: 50uM 0.725 | [10]; compound concentration: 200uM -0.113 | [11]; compound concentration: 50uM 0.681 | [12]; compound concentration: 50uM 0.702 | [12]; compound concentration: 200uM 0.585 | [13]; compound concentration: 50uM 0.106 | [13]; compound concentration: 200uM -0.273 | [14]; compound concentration: 50uM 0.675 | [14]; compound concentration: 200uM 0.712 | [15]; compound concentration: 50uM 0.722 | [15]; compound concentration: 200uM 0.797 | [16]; compound concentration: 50uM 0.706 | [16]; compound concentration: 200uM 0.819 | [17]; compound concentration: 50uM 0.669 | [17]; compound concentration: 200uM 0.652 | [18]; compound concentration: 50uM 0.0993 | [18]; compound concentration: 200uM 0.614 | [19]; compound concentration: 50uM 0.589 | [19]; compound concentration: 200uM 0.525 | [20]; compound concentration: 50uM 0.738 | [20]; compound concentration: 200uM 0.487
